# Experimental data published in PubChem BioAssay (NCATS).
# Records with an inconclusive call do not appear. A call without a number means that no potency is given here. Calls of active or inactive are those of the source. Calls follow the shape of the dose curve; as a rule, active = well fitted curve in the direction sought with a large enough effect; inconclusive = small, poorly fitted or top-dose-only effect, or another doubt; inactive = no such curve, though single readings can be large; an effect the other way counts as inactive or inconclusive.
# How the values were obtained:
# [1] = tested on: Zika virus NS2B-NS3 protease; experiment: Primary screen GU AMC qHTS for Zika virus inhibitors (AID 1347154); also: nearly all actives have a fitted effect of over 70% in size
# Procedure, shortened: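 Unlinked Zika NS2B hydrophilic domain/NS3 protease domain noncovalent complex (25 nM final) in 10 mM Tris-HCl pH 8.0, 0.01% Tween 20, with AMC peptide substrate. Fluorescence (ex 340, em 450 nm) change over 15 min, room temperature; percent inhibition fitted to 4-parameter Hill equation.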
# [2] = qHTS to identify inhibitors of the type 1 interferon - major histocompatibility complex class I in skeletal muscle: primary screen against the NCATS Pharmaceutical Collection (AID 1347407);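 also: luminescence of HiBiT knocked into endogenous HLA-B as interferon-induced MHC class I level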
# Procedure, shortened: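 Luminescence from HiBiT-tagged endogenous HLA-B*08:01 served as the read-out of IFN-beta-induced MHC class I in CRISPR-engineered C25cl48 myoblasts. Cells received 4 ng/ml IFN-beta plus compound (high final 46 uM, […]) for 24 h.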
# [3] = biological target: Protein phosphatase 1D (Homo sapiens) (UniProt O15297); experiment: Rhodamine-PBP qHTS Assay for Modulators of WT P53-Induced Phosphatase 1 (WIP1) (AID 1347425)
# Procedure, shortened: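 WIP1 (5 nM final) was preincubated with compound for 1 hour at room temperature. It then dephosphorylated 10 uM VEPPL-pS-QETFS peptide in Tris-HCl pH 7.5 with 30 mM MgCl2. Released Pi was detected by 10 uM Rh-PBP fluorescence (ex 525/em 598 nm) read at 1-min intervals for 11 min, as delta f1 - f0.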
# [4] = biological target: Protein phosphatase 1D (Homo sapiens) (UniProt O15297); experiment: RapidFire Mass Spectrometry qHTS Assay for Modulators of WT P53-Induced Phosphatase 1 (WIP1) (AID 1347424);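 also: amount of dephosphorylated VEPPL-S-QETFS peptide product formed by WIP1; series mostly up to about 63 µM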
# Procedure, shortened: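 WIP1 (10 nM final) was preincubated 1 h at room temperature with compounds in Tris-HCl pH 7.5, 30 mM MgCl2, TCEP, EGTA, BSA; 2 uM VEPPL-pS-QETFS phosphopeptide was added for 5 min, quenched with formic acid, and dephosphorylated product quantified by RapidFire MS.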
# [5] = tested on: Zika virus NS2B-NS3 protease (unlinked complex); experiment: Primary screen GU Rhodamine qHTS for Zika virus inhibitors: Unlinked NS2B-NS3 protease assay (AID 1347159); also: nearly all actives have a fitted effect of over 60% in size; also: potency is read from the fitted curve at half-maximal effect
# Procedure, shortened: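 Noncovalent NS2B hydrophilic domain/NS3 protease complex (25 nM final) in 10 mM Tris-HCl pH 8.0, 0.01% Tween 20, preincubated 15 min with compounds (up to 114 microM), then 1.5 microM Rhodamine110 substrate. Fluorescence change over 15 min fitted to 4-parameter Hill.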
# [6] = tested on: Zika virus NS2B-NS3 protease (linked construct); experiment: Primary screen NINDS Rhodamine qHTS for Zika virus inhibitors (AID 1347160); conditions: outcome: dose series up to 57.1 µM unless noted; also: nearly all actives have a fitted effect of over 55% in size
# Procedure, shortened: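 Purified NS2B-NS3 protease with the NS2B hydrophilic domain joined by a flexible linker (25 nM) in 10 mM Tris-HCl pH 8.0, 0.01% Tween 20, preincubated 15 min at RT with compound; Rhodamine110 peptide substrate 1.5 µM; fluorescence change over 15 min; 4-parameter Hill fit.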
# [7] = qHTS to identify inhibitors of the type 1 interferon - major histocompatibility complex class I in skeletal muscle: primary screen against the NCATS LOPAC collection (AID 1347405);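 also: lytic HiBiT luminescence reporting HLA-B protein level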
# Procedure, shortened: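 Luminescence from HiBiT fused to endogenous HLA-B in CRISPR-engineered human myoblasts served as the read-out. Cells received 4.0 ng/ml IFN-beta plus compound (seven concentrations, 1:4.3 steps, highest 46 uM final) for 24 hrs before lytic detection.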
# [8] = qHTS for inhibitors of adenylyl cyclases using a fission yeast platform: a pilot screen against the NCATS LOPAC library (AID 1347410)
# Procedure, shortened: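 Fission yeast qHTS: CHP2027 cells (AC9-GNAS-PDE4D2, fbp1-GFP), 5x10^6 cells/mL working density, EMM + His/Lys/Ura; LOPAC at up to 57 µM final; 18 h dark, 30C; GFP by laser cytometry. DPI positive control, DMSO vehicle.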
# [9] = Validation qHTS assay for inhibitors of Activation Induced Cytidine Deaminase (AID): UDG Counterscreen signal (AID 1347427)
# Procedure, shortened: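 Counterscreen read of UDG activity (2 U/mL, 4/3x) in the FRET deamination format with AID (1 uM, 4/3x), DJC20/DJC23 substrates (250 nM, 4x), 4 h at room temperature. NaOH stop, fluorescence at 560 ex/665 em.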
# [10] = ZIKV-mCherry secondary qHTS for Zika virus inhibitors (AID 1347158); also: top concentration of the series differs between compounds
# Procedure, shortened: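 Vero, 5,000 cells/well, o/n 37 °C; cpd pin-transferred in DMSO; ZIKV-mCherry MOI 1, 48-72 h 37 °C; 32% PFA stock fix, Hoechst; imaged 10x DAPI/mCherry; mCherry+ threshold 450 RFU; % infection.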
# [11] = Confirmatory screen NINDS Rhodamine qHTS for Zika virus inhibitors (AID 1347161); also: potency is read from the fitted curve at half-maximal effect; nearly all actives have a fitted effect of over 60% in size
# Procedure, shortened: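 Single-chain NS2B-NS3 protease, 25 nM, pH 8.0; compounds preincubated 15 min. Activity: Rhodamine110 release from 1.5 microM substrate over 15 min, room temperature, data fitted to 4-parameter Hill.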
# [12] = tested on: Zika virus NS2B-NS3 protease (linked); experiment: 384 well plate NINDS AMC confirmatory qHTS for Zika virus inhibitors (AID 1347163); also: nearly all actives have a fitted effect of over 50% in size; also: potency is read from the fitted curve at half-maximal effect
# Procedure, shortened: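 Linked NS2B-NS3 protease (final 5 nM, 30 nM or 60 nM) was preincubated with compounds (final up to 1 mM) for ~15 minutes. Ac-VKTGKR-AMC substrate (final 30 microM) then reacted for 25 minutes at room temperature in the dark. Fluorescence (ex 355/em 460 nm) was normalized to no-enzyme and no-inhibitor controls.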
# [13] = tested on: Zika virus NS2B-NS3 protease (linked construct); experiment: 384 well plate NINDS Rhodamine confirmatory qHTS for Zika virus inhibitors (AID 1347164); conditions: rhodamine-110 peptide substrate fluorescence;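 also: fluorescence from protease cleavage of Ac-LKRR-rhodamine 110 substrate; potency is read from the fitted curve at half-maximal effect; nearly all actives have a fitted effect of over 65% in size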
# Procedure, shortened: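 Enzyme (final 5/30/60 nM) + cpd (DMSO), ~15 min; add Ac-LKRR-Rd 10 microM final; 25 min RT, dark; FI ex 485/em 538; normalized to no-enzyme, no-inhibitor ctrls; aprotinin intraplate ctrl.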
# [14] = Vero cells viability qHTS for Zika virus inhibitors (AID 1347167)
# Procedure, shortened: (§1)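 Counter-screen for cytotoxicity of hits from NS2B-NS3 protease qHTS. Overnight-attached cells (2.5 x 10^5 cells/mL, DMEM/4% FBS) were dosed in titration, incubated 24 to 48 hours, then assayed by CellTiter Glo.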
# [15] = biological target: Lysine-specific demethylase 5B (Homo sapiens) (UniProt Q9UGL1); experiment: Optimization screen for KDM5B Histone Demethylases FDH coupled qHTS against the LOPAC library (AID 1347166)
# Procedure, shortened: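 KDM5BDeltaAP (200nM final) preincubated 10 min with compound, then 12.5uM H3K4Me3, 25uM a-ketoglutarate, ascorbate, Fe(II), NAD+ and FDH added; 50mM HEPES pH 7.5, 0.01% Tween-20. NADH fluorescence (340/450 nm) change over 30 min, room temperature.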
# [16] = Confirmatory screen GU Rhodamine qHTS for Zika virus inhibitors qHTS (AID 1347157); also: potency is read from the fitted curve at half-maximal effect; nearly all actives have a fitted effect of over 70% in size
# Procedure, shortened: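 Unlinked NS2B/NS3, 25 nM; Rhod110 peptide, 1.5 microM; compounds, up to 114 microM. Reaction run 15 min at RT in 10 mM Tris-HCl pH 8.0, 0.01% Tween 20; kinetic fluorescence change fitted with a 4-parameter Hill model.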
# [17] = HepG2 cells viability qHTS for Zika virus inhibitors (AID 1347168)
# Procedure, shortened: as §1
# [18] = Tertiary RLuc qRT-PCR qHTS assay for Zika virus inhibitors (AID 1347169); also: potency is read from the fitted curve at half-maximal effect; nearly all actives have a fitted effect of over 55% in size
# Procedure, shortened: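 Vero, 1,000 cells/well, o/n 37 C; cpd pinned in DMSO; ZIKV-RLuc Cambodian, MOI 1-2, 48-72 h 37 C; live-cell RLuc substrate, lum read at 1-1.5 h.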
# [19] = qHTS to identify inhibitors of the type 1 interferon - major histocompatibility complex class I in skeletal muscle: primary screen against the NCATS Mechanism Interrogation Plate v5.0 (MIPE) Libary (AID 1347411); also: nearly all actives have a fitted effect of over 65% in size
# Procedure, shortened: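 Luminescence from HiBiT-tagged endogenous HLA-B*08:01 served as the MHC class I read-out. CRISPR-engineered C25cl48 human myoblasts received 4.0 ng/ml IFN-beta plus compound for 24 hrs, with an 11-point, 1:3 series topping at 46 uM final.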
# Chain of Protein phosphatase 1D (Homo sapiens) (O15297 whole entry, looked up): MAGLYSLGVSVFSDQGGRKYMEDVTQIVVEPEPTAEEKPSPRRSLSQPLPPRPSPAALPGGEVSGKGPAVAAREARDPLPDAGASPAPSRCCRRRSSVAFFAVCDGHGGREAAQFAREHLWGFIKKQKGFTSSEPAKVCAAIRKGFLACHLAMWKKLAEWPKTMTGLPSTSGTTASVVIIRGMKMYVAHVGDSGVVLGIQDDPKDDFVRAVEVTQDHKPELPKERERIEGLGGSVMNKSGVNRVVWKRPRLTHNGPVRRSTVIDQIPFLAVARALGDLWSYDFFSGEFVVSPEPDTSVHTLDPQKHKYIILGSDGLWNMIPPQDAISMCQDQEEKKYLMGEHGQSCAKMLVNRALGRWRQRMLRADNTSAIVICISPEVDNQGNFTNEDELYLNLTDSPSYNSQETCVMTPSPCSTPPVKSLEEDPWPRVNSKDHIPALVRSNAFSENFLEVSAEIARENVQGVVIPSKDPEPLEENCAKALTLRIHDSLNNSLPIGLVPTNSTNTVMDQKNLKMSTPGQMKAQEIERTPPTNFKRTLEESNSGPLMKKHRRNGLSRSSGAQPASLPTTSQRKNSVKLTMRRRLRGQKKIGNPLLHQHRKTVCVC
# Chain of Lysine-specific demethylase 5B (Homo sapiens) (Q9UGL1 whole entry, looked up): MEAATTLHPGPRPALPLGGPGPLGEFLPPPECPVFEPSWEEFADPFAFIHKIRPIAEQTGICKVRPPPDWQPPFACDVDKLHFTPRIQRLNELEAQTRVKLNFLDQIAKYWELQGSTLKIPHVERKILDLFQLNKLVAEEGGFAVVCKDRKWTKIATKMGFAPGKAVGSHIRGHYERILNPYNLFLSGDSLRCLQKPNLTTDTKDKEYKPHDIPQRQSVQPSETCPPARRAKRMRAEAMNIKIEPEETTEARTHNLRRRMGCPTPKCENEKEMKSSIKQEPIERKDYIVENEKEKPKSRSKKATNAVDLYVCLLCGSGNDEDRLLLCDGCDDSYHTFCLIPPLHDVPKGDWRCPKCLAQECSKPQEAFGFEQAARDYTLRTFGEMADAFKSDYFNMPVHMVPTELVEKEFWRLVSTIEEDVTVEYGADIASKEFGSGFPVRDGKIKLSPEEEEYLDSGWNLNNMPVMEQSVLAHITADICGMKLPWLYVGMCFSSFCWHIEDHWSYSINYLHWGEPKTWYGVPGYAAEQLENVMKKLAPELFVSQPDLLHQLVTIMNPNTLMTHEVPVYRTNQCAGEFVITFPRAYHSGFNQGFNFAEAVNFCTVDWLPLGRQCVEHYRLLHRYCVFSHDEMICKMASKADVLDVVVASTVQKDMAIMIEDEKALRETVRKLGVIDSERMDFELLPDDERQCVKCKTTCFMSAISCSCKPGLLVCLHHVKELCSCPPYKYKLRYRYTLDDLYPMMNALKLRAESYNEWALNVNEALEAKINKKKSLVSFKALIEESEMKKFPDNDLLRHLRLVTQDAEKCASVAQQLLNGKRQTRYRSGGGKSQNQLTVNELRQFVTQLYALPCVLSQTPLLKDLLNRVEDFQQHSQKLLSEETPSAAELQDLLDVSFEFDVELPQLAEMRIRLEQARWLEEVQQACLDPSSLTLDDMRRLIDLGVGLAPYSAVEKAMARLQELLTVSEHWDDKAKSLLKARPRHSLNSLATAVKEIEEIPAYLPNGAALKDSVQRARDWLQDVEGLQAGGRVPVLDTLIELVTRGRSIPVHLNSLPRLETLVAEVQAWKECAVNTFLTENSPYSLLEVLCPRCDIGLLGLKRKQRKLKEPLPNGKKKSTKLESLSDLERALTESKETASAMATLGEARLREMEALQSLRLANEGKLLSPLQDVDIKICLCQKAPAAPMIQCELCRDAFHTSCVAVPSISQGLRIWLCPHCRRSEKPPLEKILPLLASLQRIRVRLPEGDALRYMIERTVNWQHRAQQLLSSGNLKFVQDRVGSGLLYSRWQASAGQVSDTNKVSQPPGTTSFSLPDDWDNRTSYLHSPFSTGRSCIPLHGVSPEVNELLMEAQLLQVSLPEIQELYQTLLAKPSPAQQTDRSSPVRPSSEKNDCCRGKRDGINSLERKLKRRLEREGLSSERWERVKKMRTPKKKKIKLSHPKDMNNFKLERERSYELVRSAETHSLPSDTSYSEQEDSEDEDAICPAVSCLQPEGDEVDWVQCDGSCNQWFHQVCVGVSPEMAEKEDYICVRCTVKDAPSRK
smiles,measurement,setting,value
CCCC(=O)O[C@]1(C(=O)CCl)[C@@H](C)C[C@H]2[C@@H]3CCC4=CC(=O)C=C[C@]4(C)[C@@]3(F)C(=O)C[C@@]21C,Potency,[1],inactive
same,Potency,[2],inactive
same,outcome,[3],inactive
Cc1ccc(CCn2c3c(c4cc(Cl)ccc42)CN(C)CC3)cn1,Potency,[1],inactive
same,Potency,[2],inactive
same,outcome,[3],inactive
CCCCCCCCCCCCCCCCCCNC(=O)OC1CCN(C(=O)OC[C@H](COC(=O)N(Cc2cccc[n+]2CC)C(=O)c2ccccc2OC)OC)CC1,Potency,[1],inactive
same,Potency,[4],inactive
same,outcome,[3],inactive
CN(C(=O)C(Cl)Cl)c1ccc(OC(=O)c2ccco2)cc1,Potency,[1],inactive
same,Potency,[4],inactive
same,outcome,[3],inactive
N#CSCC(=O)O,Potency,[1],inactive
same,Potency,[4],inactive
same,outcome,[3],inactive
Cc1cc(=O)oc2cc(O[C@@H]3SC[C@@H](O)[C@H](O)[C@H]3O)ccc12,Potency,[1],inactive
same,Potency,[2],inactive
same,outcome,[3],inactive
CCCCCC1Nc2cc(C(F)(F)F)c(S(N)(=O)=O)cc2S(=O)(=O)N1 (stereo not given),Potency,[1],inactive
same,Potency,[4],inactive
same,outcome,[3],inactive
COC(=O)C1=C(C)NC(C)=C(C(=O)OCCc2ccc(N3CCN(C(c4ccccc4)c4ccccc4)CC3)cc2)C1c1cccc([N+](=O)[O-])c1 (stereo not given),Potency,[1],inactive
same,Potency,[4],inactive
same,outcome,[3],inactive
CCCCC(CC)COC(=O)c1ccccc1C(=O)O (stereo not given),Potency,[1],inactive
same,Potency,[4],inactive
CCCOc1ccc2c(c1)CC[C@@H]1[C@@H]2CC[C@]2(C)C(OC)CC[C@@H]12 (stereo not given in full),Potency,[1],inactive
same,Potency,[2],inactive
same,outcome,[3],inactive
O=P(O)(O)OCC(O)CO (stereo not given),Potency,[1],inactive
same,Potency,[4],inactive
same,outcome,[3],inactive
CCc1cccc2c(CCO)c[nH]c12,Potency,[1],inactive
same,Potency,[2],inactive
same,outcome,[3],inactive
O=C(O)CCC(=O)OC[C@@H](NC(=O)C(Cl)Cl)[C@H](O)c1ccc([N+](=O)[O-])cc1,Potency,[1],inactive
same,Potency,[4],inactive
same,outcome,[3],inactive
CC(CC1c2ccccc2CCc2ccccc21)CN(C)C (stereo not given),Potency,[1],inactive
same,Potency,[4],inactive
same,outcome,[3],inactive
Cc1cccc(C)c1NC(=O)c1cc(S(N)(=O)=O)c(Cl)cc1O,Potency,[1],inactive
same,Potency,[4],inactive
same,outcome,[3],inactive
Oc1ccccc1-c1nnco1,Potency,[1],inactive
same,Potency,[4],inactive
same,outcome,[3],inactive
CC(=O)OCC(=O)[C@@]1(O)[C@H](OC(C)=O)C[C@H]2[C@@H]3CCC4=CC(=O)C=C[C@]4(C)[C@@]3(F)[C@@H](O)C[C@@]21C,Potency,[1],inactive
same,Potency,[4],inactive
same,outcome,[3],inactive
NCC(=O)O,Potency,[1],inactive
same,Potency,[2],inactive
same,outcome,[3],inactive
COc1ccc(/C(C)=C/C(=O)O)c(OC)c1,Potency,[1],inactive
same,Potency,[4],inactive
same,outcome,[3],inactive
Cc1nc(N)nc(N)c1-c1ccc(Cl)c(Cl)c1,Potency,[1],inactive
same,Potency,[4],inactive
same,outcome,[3],inactive
Nc1ccc(C(=O)N2CC3CC(CN(Cc4ccccc4)C3)C2)cc1,Potency,[1],inactive
same,Potency,[4],inactive
same,outcome,[3],inactive
Brc1ccc([C@H]2CN3CCSC3=N2)cc1,Potency,[5],inactive
same,outcome,[6],inactive
same,Potency,[7],inactive
same,outcome,[8],inactive
same,outcome,[9],inactive
C[C@@H]1CCC[C@H](C)N1CCCC(O)(c1ccccc1)c1ccccn1 (stereo not given in full),Potency,[1],inactive
same,Potency,[4],inactive
same,outcome,[3],inactive
CCOC(=O)Cn1cccc1-c1nc(-c2ccc(OC)cc2)c(-c2ccc(OC)cc2)s1,outcome,[10],inactive
same,Potency,[5],inactive
same,outcome,[6],inactive
same,Potency,[11],11.1 µM (active)
same,Potency,[12],inactive
same,Potency,[13],0.398 µM (active)
same,outcome,[14],inactive
same,Potency,[2],inactive
same,Potency,[4],inactive
same,outcome,[3],inactive
CC(NCCC(c1ccccc1)c1ccccc1)c1ccccc1 (stereo not given),Potency,[1],inactive
same,Potency,[4],inactive
same,outcome,[3],inactive
OCc1cccnc1,Potency,[1],inactive
same,Potency,[4],inactive
same,outcome,[3],inactive
Cc1ccc(O)cc1,Potency,[1],inactive
same,outcome,[3],inactive
CCOc1ccc(NS(=O)(=O)c2ccc(N)cc2)nn1,Potency,[1],inactive
same,Potency,[4],inactive
same,outcome,[3],inactive
O=c1[nH]sc2cc(Cl)ccc12,Potency,[1],inactive
same,Potency,[4],inactive
same,outcome,[3],inactive
O=C(OCC1(COC(=O)c2cccnc2)CCCC(COC(=O)c2cccnc2)(COC(=O)c2cccnc2)C1O)c1cccnc1,Potency,[1],inactive
same,Potency,[4],inactive
same,outcome,[3],inactive
NS(=O)(=O)c1cc(C(=O)NN2C[C@H]3[C@H]4CCC(C4)[C@H]3C2)ccc1Cl,Potency,[1],inactive
same,Potency,[4],inactive
same,outcome,[3],inactive
Cc1nn(-c2ccccc2)c(C)c1/C=N/N1CCN(Cc2ccccc2)CC1,Potency,[5],inactive
same,outcome,[6],inactive
same,outcome,[15],inactive
same,Potency,[7],inactive
same,outcome,[8],inactive
same,outcome,[9],inactive
O=C1NC(=O)/C(=C/c2ccc3c(c2)OC(F)(F)O3)S1,Potency,[16],12.4 µM (active)
same,Potency,[5],12.6 µM (active)
same,Potency,[11],7.84 µM (active)
same,Potency,[12],7.94 µM (active)
same,Potency,[13],5.01 µM (active)
same,outcome,[15],inactive
same,outcome,[17],inactive
same,Potency,[18],11.7 µM (active)
same,outcome,[8],inactive
same,Potency,[19],inactive
same,outcome,[9],inactive
C[C@]12CCC(=O)C=C1CC[C@@H]1[C@@H]2[C@@H](O)C[C@@]2(C)[C@H]1CC[C@]2(O)C(=O)COC(=O)CCC(=O)O,Potency,[1],inactive
same,Potency,[4],inactive
same,outcome,[3],inactive
